Measurements taken from PubChem BioAssay (Tox21).
Results filed as inconclusive are left out. Entries that show only a call come without a potency. Values without a mark were called inactive. The source made the active and inactive calls. Calls come from the whole dose curve.

assay: p53 small molecule agonists, cell-based qHTS assay: qHTS cell viability counter screen (AID 1963581); conditions: p53RE-bla HCT-116 viability, ATP luminescence, 16 h; series mostly up to 66 µM; note: nearly all actives have a fitted effect of over 45% in size
Excerpt: National Center for Advancing Translational Sciences [NCATS]
Division of Preclinical Innovation [DPI]
U.S. Environmental Protection Agency [EPA]
National Institutes of Environmental Health Sciences [NIEHS]
National Toxicology Program [NTP]
U.S. Food and Drug Administration [FDA]
p53, a tumor suppressor protein, is activated following cellular insult, including DNA damage and other cellular stresses. The activation of p53 regulates cell fate by inducing DNA repair, cell cycle arrest, apoptosis, or cellular senescence. The activation of p53, therefore, is a good indicator of DNA damage and other cellular stresses. The CellSensor p53RE-bla HCT-116 cell line (Invitrogen) contains a stably integrated beta-lactamase reporter gene under control of the p53 response elements. The activation of the reporter gene under culture conditions can be detected by fluorescence intensity. This cell line was used to screen the Tox21 compound library in a 1536-well plate format and to identify agonists that activate the p53 signaling pathway. The cytotoxicity of the Tox21 compound library against the p53 RE-bla HCT-116 cell line was tested in parallel by measuring the intra cellular ATP content in the same wells.
Tox21 Assay Protocol Summary:
The p53RE-bla cells were dispensed at 4,000 cells/5 ul/well in 1536-well black wall/clear bottom plates using a Multidrop dispenser. After the assay plates were incubated at a 37 C/5% CO2 incubator for 5 hours, 23 nL of compounds dissolved in DMSO, positive controls or DMSO only was transferred to the assay plate by a pin tool. The plates were incubated at 37 C for 16 hours. After 1 uL of LiveBLAzerTM B/G FRET substrate was added using a Flying Reagent Dispenser, the plates were incubated at room temperature for 2 hours, and fluorescence intensity was measured by an Envision plate reader. For cell viability readout that measures cytotoxicity, 4 ul/well of CellTiter-Glo reagent was added into the assay plates using a Flying Reagent Dispenser. After 30 min incubation at room temperature, the luminescence intensity in the plates was measured using a ViewLux plate reader.

Compound | Potency | activity change, negative = cytotoxicity
Nc1c(Cl)cc(Cl)cc1[N+](=O)[O-] | inactive | –
O=C(CC(=O)C(F)(F)F)c1ccccc1 | inactive | –
O=C(Oc1cccc2cccnc12)c1ccccc1 | inactive | –
COC(=O)[C@]1(C)CCC[C@@]2(C)[C@H]1CC=C1C=C(C(C)C)CC[C@@H]12 | inactive | –
CCC[C@@H]1C[C@@H](C(=O)N[C@@H]([C@H]2O[C@H](SC)[C@H](O)[C@@H](O)[C@H]2O)[C@@H](C)O)N(C)C1 | inactive | –
CC(C)(N)C#N | inactive | –
O=[N+]([O-])C1(Br)COCOC1 | inactive | –
O=c1[nH]sc2ccccc12 | inactive | –
CCN1/C(=C/C=C/c2sc3ccccc3[n+]2CC)Sc2ccccc21 | – | 1.06% [at 13.5 µM]
C=C1CCC2CC1C2(C)C (stereo not given) | inactive | –
CC(N)=O | inactive | –
CN(C)c1ccc(N=NS(=O)(=O)O)cc1 | inactive | –
COc1cccc(CCc2ccccc2OCC(CN(C)C)OC(=O)CCC(=O)O)c1 (stereo not given) | inactive | –
CC(C)OC(=O)OCOP(=O)(CO[C@H](C)Cn1cnc2c(N)ncnc21)OCOC(=O)OC(C)C | inactive | –
OCCC1CCCCN1 (stereo not given) | inactive | –
CC/C=C\CC/C=C/CO | inactive | –
Cc1ccc(C=O)cc1C | inactive | –
CCCCCCCCCC(C)C=O (stereo not given) | inactive | –
CC(C)(C)C(O)/C=C/c1ccc2c(c1)OCO2 (stereo not given) | inactive | –
CN(C)CCN(C)CCO | inactive | –

Compound | Potency | activity change, negative = cytotoxicity
COc1cc2ncnc(Nc3cccc(Cl)c3)c2cc1OC | – | -12.1% [at 13.5 µM]
Cc1cc(C)c(C)c(C)c1 | inactive | –
CCN(CC)C(=O)c1cc(S(=O)(=O)Cc2ccccc2)c(N2CCC(c3ccccc3)CC2)cc1N(CC)CCN(C)C | inactive | –
Cc1ccc(NC(=O)c2ccc(CN3CCN(C)CC3)cc2)cc1Nc1nccc(-c2cccnc2)n1 | inactive | –
O=C1c2ccccc2C(=O)c2c(O)ccc(O)c21 | inactive | –
CC1(C)O[C@@H]2C[C@H]3[C@@H]4CCC5=CC(=O)C=C[C@]5(C)[C@H]4[C@@H](O)C[C@]3(C)[C@]2(C(=O)CO)O1 | inactive | –
C#C[C@]1(O)CC[C@H]2[C@@H]3[C@H](C)CC4=C(CCC(=O)C4)[C@H]3CC[C@@]21C | inactive | –
CC1=C(C(=O)O)N2C(=O)[C@@H](NC(=O)[C@H](N)c3ccc(O)cc3)[C@H]2SC1 | inactive | –
CCCCCCCC/C=C\CCCCCCCC(=O)OCCOC(=O)CCCCCCC/C=C\CCCCCCCC | inactive | –
CCCCCOC(=O)COc1cc(N2C(=O)C3=C(CCCC3)C2=O)c(F)cc1Cl | inactive | –
Cc1c(N)cccc1N | inactive | –
COC(=O)CSc1cc(N=c2sc(=O)n3n2CCCC3)c(F)cc1Cl | inactive | –
OC[C@H]1O[C@@H](OCCc2ccc(O)cc2)[C@H](O)[C@@H](O)[C@@H]1O | inactive | –
O=C(O)c1ccccc1-c1ccc(C(F)(F)F)cc1 | inactive | –
N#Cc1ccccc1C#N | inactive | –
CCCC1CCC(=O)CC1 | inactive | –
CCC(C)C(C)=O (stereo not given) | inactive | –
O=C1c2cccc3c2[C@H](CCC3)CN1[C@@H]1CN2CCC1CC2 | inactive | –
O=C(c1ccccc1)c1ccccc1 | inactive | –
CC(C)C(O)(c1ccc(OC(F)(F)F)cc1)c1cncnc1 (stereo not given) | inactive | –
